This note sets out measurements from the supplement of paper PMC6555819.

Holding throughout (assay): PBM binding z-score (relative to random genomic background probes); higher = stronger binding; sequences stand for … in GC…GCGATTGACAGCGTAGAATGAAGG
The test system of experiment [1] is FXR:RXRa (NR concentration 270 nM, RXRa partner concentration 90 nM). The method in brief: (§1)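 Probes were double-stranded and carried 34-nt variable regions with direct-repeat seeds, single-nucleotide variants, half-site ablations and random human genomic background sequences, printed on custom Agilent 4×180K protein-binding microarrays. Arrays were incubated 1 h with ligand-free nuclear receptor dimers in PBS pH 7.4, 2% milk, 0.02% Triton X-100, 1 mM DTT, 0.2 mg/mL BSA and 0.4 mg/ml salmon testes DNA. Antibodies against each partner (one per run) detected binding, and scanned fluorescence was regression-normalized. Binding z-scores use the random background probes as reference.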

For experiment [2], the system named is LXRa:RXRa (NR concentration 270 nM, RXRa partner concentration 90 nM). The method in brief:
as §1

For experiment [3], the system named is LXRa homodimer (NR concentration 270 nM). The procedure, abridged: as §1
Experiment [4] relates to LXRb:RXRa (NR concentration 270 nM, RXRa partner concentration 90 nM). The method in brief:
as §1

Experiment [5] relates to LXRb homodimer (NR concentration 270 nM). The method in brief:
as §1

Experiment [6] relates to PPARa:RXRa (NR concentration 270 nM, RXRa partner concentration 90 nM). The procedure, abridged: as §1
Experiment [7] deals with PPARg:RXRa (NR concentration 180 nM, RXRa partner concentration 90 nM). The procedure, abridged:
as §1

Experiment [8] deals with PPARg:RXRa 270nM:90nM, anti-RXR (NR concentration 270 nM, RXRa partner concentration 90 nM). The method in brief:
as §1

Experiment [9] deals with PPARg:RXRa 30nM:10nM, anti-RXR (NR concentration 30 nM, RXRa partner concentration 10 nM). The method in brief: as §1
Experiment [10] concerns PPARg:RXRa 90nM:30nM, anti-RXR (NR concentration 90 nM, RXRa partner concentration 30 nM). The method in brief: as §1
The subject of experiment [11] is PPARg:RXRa DBDmut IVT, anti-RXR (DBD mutation: RXRa K156A/R161A, NR concentration 270 nM, RXRa partner concentration 90 nM). The method in brief: as §1
Experiment [12] concerns PPARg:RXRa IVT, anti-PPARg (NR concentration 270 nM, RXRa partner concentration 90 nM). The procedure, abridged:
as §1

For experiment [13], the system named is PPARg DBDmut:RXRa IVT, anti-PPARg (DBD mutation: PPARg1 K132A/R137A, NR concentration 270 nM, RXRa partner concentration 90 nM). The procedure, abridged:
as §1

For experiment [14], the system named is PPARg DBDmut IVT, anti-PPARg (DBD mutation: PPARg1 K132A/R137A, NR concentration 270 nM). The method in brief: as §1
Experiment [15] has as its system PPARg homodimer (NR concentration 180 nM). The method in brief:
as §1

Experiment [16] relates to PXR:RXRa (NR concentration 270 nM, RXRa partner concentration 90 nM). The method in brief: as §1
The test system of experiment [17] is PXR homodimer (NR concentration 270 nM). The method in brief:
as §1

Experiment [18] relates to RARa:RXR (NR concentration 270 nM, RXRa partner concentration 90 nM). The method in brief: as §1
Experiment [19] relates to RARa homodimer (NR concentration 270 nM). The procedure, abridged: as §1
Experiment [20] relates to RARb:RXRa (NR concentration 270 nM, RXRa partner concentration 90 nM). The procedure, abridged:
as §1

As for TACCCTAGGTCAGATCGGGCCAGTATACGCTATA, the PBM binding z-score in [1] stood at 2.3; in experiment [2], 4.7; in experiment [3], 5.49; in experiment [4] it was 2.57; in experiment [5], 2.46; in experiment [6], 1.98. Also, the PBM binding z-score in experiment [7] was determined as 1.12; in [8] it was 1.34; in experiment [9] it was 0.45; in [10], 1.33; in experiment [11] it was 0.709; in [12] it was 2.17. In addition, the PBM binding z-score in [13] is 0.146; in experiment [14], -0.236; in experiment [15], 0.849; in experiment [16], 1.37; in experiment [17] it was -0.0848; in experiment [18], 1.8. For the same sequence, the PBM binding z-score was found to be 0.123 in [19] and 3.19 in [20].

Take ACTCGGAGGACAAAGGTCCGAGCTACGCCAGTGA: the PBM binding z-score is -0.0908 in experiment [1]; 0.0119 in experiment [2]; -0.328 in [3]; -0.654 in experiment [4]; -0.577 in experiment [5]; 0.672 in experiment [6]. Also, the PBM binding z-score in experiment [7] was found to be 1.66; in experiment [8] it was 2.29; in experiment [9], 0.616; in [10], 2.38; in experiment [11], 0.177; in experiment [12] it was 0.313. In addition, the PBM binding z-score in [13] is -0.996; in [14] it was -0.635; in experiment [15] it was -0.36; in experiment [16], -0.365; in experiment [17], -0.238; in experiment [18], -0.334. The PBM binding z-score is -0.387 in [19] and 1.29 in [20].

Consider CCTACTGGGCCATAGGTCATTGATTCCAATGCTC, for which the PBM binding z-score is 1.76 in experiment [1]; 2.08 in experiment [2]; 1.23 in [3]; 2.39 in [4]; -0.227 in [5]; 5.16 in experiment [6]. Besides, the PBM binding z-score is 9.89 in [7]; 8.77 in [8]; 8.56 in [9]; 10.3 in [10]; 3.69 in experiment [11]; 5.78 in experiment [12]. Further, the PBM binding z-score in experiment [13] is -0.202; in [14], 0.625; in experiment [15], 2; in experiment [16], 2.1; in experiment [17], 0.286; in experiment [18], 2.7. The PBM binding z-score in experiment [19] was -0.287; in [20], 2.34.

As for TCTAGTTGGTCAAAGGTCACCCACTCGAAATGCG, the PBM binding z-score in [1] worked out at 5.47; in experiment [2], 5.45; in [3], 3.51; in experiment [4], 5.12; in [5], 1.68; in experiment [6] it was 6.36. Further, the PBM binding z-score came out at 11.3 in [7]; 9.99 in experiment [8]; 10.9 in experiment [9]; 12.3 in [10]; 3.63 in experiment [11]; 6.67 in experiment [12]. For the same sequence, the PBM binding z-score in experiment [13] was determined as 1.96; in experiment [14], 2.09; in [15], 6.47; in experiment [16], 6.1; in experiment [17], 1.35; in [18], 7.69. Besides, the PBM binding z-score was 3.37 in experiment [19] and 4.9 in [20].

Consider ACTAGCAGGCCAACGGTCACTCAAGATTAGTCCG, for which the PBM binding z-score in [1] was -0.155; in experiment [2] it was -0.0207; in experiment [3], 0.0255; in experiment [4] it was -0.508; in experiment [5], -0.572; in experiment [6], 1.37. The PBM binding z-score in experiment [7] was 2.56; in [8], 3.92; in experiment [9], 2.08; in experiment [10], 3.72; in experiment [11], 1.21; in [12], 1.38. Further, the PBM binding z-score in experiment [13] was -0.412; in experiment [14] it was -0.352; in experiment [15], 0.237; in [16], -0.526; in [17] it was -0.588; in experiment [18] it was 0.0763. Also, the PBM binding z-score in experiment [19] is -0.817; in [20], 1.64.

For the sequence CGAACTAGGTCATTGACAGGGCAGTGAATAGTAA, the PBM binding z-score in experiment [1] was 4.4; in experiment [2], 3.17; in experiment [3] it was 0.428; in experiment [4] it was 1.99; in [5], -0.104; in experiment [6], 4.74. The PBM binding z-score was found to be 7.4 in [7]; 6.18 in experiment [8]; 3.75 in [9]; 5.96 in [10]; 8.27 in experiment [11]; 7.87 in experiment [12]. In addition, the PBM binding z-score in experiment [13] worked out at 2.56; in experiment [14], 1.37; in [15] it was 2.24; in experiment [16] it was 1.69; in experiment [17], 0.134; in [18], 2.69. Besides, the values for the PBM binding z-score in experiment [19] and in experiment [20] were 0.301 and 3.72, respectively.

For the sequence TCAGACAGGTGAAGGTATCTCAGGTACGCAGTCG, the PBM binding z-score in [1] is 0.108; in experiment [2], 0.719; in experiment [3], -0.00263; in experiment [4], 0.477; in [5], -0.0583; in experiment [6] it was 0.944. In addition, the PBM binding z-score worked out at 0.741 in experiment [7]; 2.22 in experiment [8]; 3.93 in experiment [9]; 3.03 in experiment [10]; 2.51 in experiment [11]; 0.967 in [12]. In addition, the PBM binding z-score is -0.232 in [13]; 0.111 in experiment [14]; 0.602 in experiment [15]; 0.375 in experiment [16]; 0.13 in [17]; 0.509 in experiment [18]. For the same sequence, the PBM binding z-score in experiment [19] was 0.153; in experiment [20], 1.08.
